In assay [1] the test system is Plasmodium falciparum. Put plainly: GSK_TCMDC: Inhibition of Plasmodium falciparum 3D7 in whole red blood cells, using parasite LDH activity as an index of growth. Test compounds present at 2uM. In kind it is functional.
The test system of assay [2] is Plasmodium falciparum. The assay can be described thus: GSK_TCMDC: Inhibition of Plasmodium falciparum Dd2 in whole red blood cells, using parasite LDH activity as an index of growth. Test compounds present at 2uM. It is filed as functional.

Molecules are shown by their SMILES. Several values for one entry are separate records, joined by “and”; a condition that tells them apart may be missing. Equal values may be shown once.

Consider `O=C(NCCCCN1CCN(c2nsc3ccccc23)CC1)c1ccccc1C(=O)NCCCCN1CCN(c2nsc3ccccc23)CC1`, for which the Inhibition (as a rule, how much of the control response was suppressed) was 100% in assay [1] and 22% in assay [2].

As for `CC(=O)Oc1c(Cl)c(C)nc(C)c1-c1ccc(Oc2ccc(Cl)cc2)cc1`, the Inhibition in assay [1] was found to be 98%; in assay [2] it was 96%.

Regarding `CCCc1ccc(Cc2cnc3nc(N)nc(N)c3c2C)cc1`, the Inhibition is reported as 98% in assay [1] and 0% in assay [2].

For `Cc1nc(C)c(-c2cccc(Oc3ccc(Cl)cc3)c2)c(O)c1Br`, the Inhibition in assay [1] is reported as 96%; in assay [2], 97%.

In the case of `Cc1cc(O)c(-c2ccc(S(=O)(=O)c3ccc(Cl)cc3)cc2)c(C)n1`, the Inhibition in assay [1] is 92%; in assay [2], 80%.

On to `CC(C)Cn1cc2c(ccc3nc(N)nc(N)c32)n1`, for which the Inhibition in assay [1] came out at 97%; in assay [2] it was 2%.

As to `Nc1nc(N)c2c(Oc3cc(Cl)c(Cl)c(Cl)c3)cccc2n1`, the results for the Inhibition in assay [1] and in assay [2] were 100% and 92%, respectively.

For `COc1ccc(-c2cnc(N)nc2N)cc1Cl`, the Inhibition in assay [1] came out at 84%; in assay [2], 1%.

With `Cc1ccccc1OCCCc1c(C)nc(N)nc1N`, the figures for the Inhibition in assay [1] and in assay [2] were 97% and 1%, respectively.

Regarding `Nc1nc(N)c(-c2ccccc2)c(=O)[nH]1`, the Inhibition in assay [1] was 83%; in assay [2], 0%.

As for `CCCc1cc2c3c(N)nc(N)nc3ccc2n1CC`, the results for the Inhibition in assay [1] and in assay [2] were 96% and 6%, respectively.

Consider `Nc1nc(N)c2c3c(ccc2n1)CCC3`, for which the Inhibition in assay [1] worked out at 92%; in assay [2] it was 2%.

In the case of `COc1cc(Cc2cnc(N)nc2N)cc(OCCCS(=O)(=O)O)c1OC`, the Inhibition in assay [1] is listed as 88%; in assay [2] it was 0%.

Consider `Cn1c(N)cc(-c2cccc(I)c2)c2c(=O)nc(N)nc1-2`, for which the results for the Inhibition in assay [1] and in assay [2] were 89% and 75%, respectively.

On to `CCNCCCC(C)Nc1ccnc2cc(Cl)ccc12.O=C(O)C(=O)O` (configuration not stated), for which the Inhibition in assay [1] was found to be 100%; in assay [2], 0%.

For `Cc1nc(C)c(-c2ccc(Oc3cc(Cl)cc(Cl)c3)cc2)c(O)c1Br`, the Inhibition is reported as 96% in assay [1] and 97% in assay [2].

As to `N=C(N)NC(=O)Nc1ccc(Cl)c(C(F)(F)F)c1`, the Inhibition in assay [1] was determined as 100%; in assay [2], 13%.

With `CCc1nc(N)nc(N)c1-c1ccc2c(c1)CCCC2`, the results for the Inhibition in assay [1] and in assay [2] were 95% and 0%, respectively.

Take `CCN(CC)CCCN(CCCN(CC)CC)c1cc(C)nc(Nc2ccc(Br)cc2)n1.Cl`: the Inhibition is reported as 100% in assay [1] and 40% in assay [2].

Regarding `CCc1ccc(Cc2cnc3nc(N)nc(N)c3c2C)cc1`, the results for the Inhibition in assay [1] and in assay [2] were 97% and 0%, respectively.

Turning to `Nc1nnc(-c2ccc(Cl)c(Br)c2)c(N)n1`, the Inhibition amounted to 86% in assay [1] and 0% in assay [2].

For the molecule `Cc1nc(C)c(-c2ccc(Oc3ccc(Cl)c(Cl)c3)cc2)c(O)c1Cl`, the Inhibition is given as 100% in assay [1] and 97% in assay [2].

Take `Nc1nc(N)c2cc(Cc3ccc([N+](=O)[O-])cc3)cnc2n1.O=S(=O)(O)O`: the Inhibition is 91% in assay [1] and 0% in assay [2].

For `CN(Cc1cnc2nc(N)nc(N)c2n1)c1ccc(C(=O)N[C@H](CCC(=O)OC(C)(C)C)C(=O)N[C@@H](CCC(=O)OC(C)(C)C)C(=O)OC(C)(C)C)cc1`, the Inhibition in assay [1] is reported as 85%; in assay [2], 1%.

In the case of `CCc1cccc(-c2cc(N)n(C)c3nc(N)nc(=O)c2-3)c1`, the Inhibition was 85% in assay [1] and 28% in assay [2].

As for `CCOc1cc2ncnc(Nc3ccc(OCc4c(Cl)cccc4Cl)c(OC)c3)c2cc1OCC.Cl`, the results for the Inhibition in assay [1] and in assay [2] were 89% and 12%, respectively.

Take `Cc1nc2nc(N)nc(N)c2c(C)c1Cc1ccc(N)cc1.Cl`: the Inhibition came to 97% in assay [1] and 0% in assay [2].

On to `COc1ccc2ncc(F)c(C(O)CN3CCC(NCc4ccc5c(n4)NC(=O)CO5)CC3)c2c1.Cl` (configuration not stated), for which the Inhibition in assay [1] was 99% and 100%; in assay [2], 51% and 88%.

On to `CCOC(=O)c1nc2ccc(SC3CCCCC3)cn2c1Br`, for which the Inhibition in assay [1] was 86%; in assay [2], 3%.

`Cc1nc(N)nc(N)c1-c1cc(Cl)c(Cl)c(Cl)c1`: the results for the Inhibition in assay [1] and in assay [2] were 97% and 0%, respectively.

Turning to `CN(C)S(=O)(=O)n1ncc2c3c(N)nc(N)nc3ccc21.Cl`, the figures for the Inhibition in assay [1] and in assay [2] were 96% and 0%, respectively.

For the molecule `CCOc1cc(Cc2cnc(N)nc2N)ccc1OC.Cl`, the results for the Inhibition in assay [1] and in assay [2] were 88% and 0%, respectively.

Turning to `CC/N=C(/NCCCCCCN/C(=N/CC)NCc1ccccc1)NCc1ccccc1.I`, the Inhibition in assay [1] turned out to be 96%; in assay [2] it was 95%.

Regarding `Nc1ncc(-c2ccc(F)c(Cl)c2)c(N)n1`, the Inhibition in assay [1] is 83%; in assay [2], 0%.

As to `COc1ccc2c(c1CNCCCCCCNCc1c(OC)ccc3c1CCCC3)CCCC2`, the figures for the Inhibition in assay [1] and in assay [2] were 94% and 7%, respectively.

In the case of `COCCOCCOCCn1ccc2c3c(N)nc(N)nc3ccc21`, the values for the Inhibition in assay [1] and in assay [2] were 97% and 0%, respectively.

As to `CC(C)(C)c1ccc(-c2nnc(N)nc2N)cc1`, the Inhibition in assay [1] is recorded as 92%; in assay [2], 0%.

`COc1cc(Cc2cnc(N)nc2N)cc(OCCCCC#N)c1OC`: the results for the Inhibition in assay [1] and in assay [2] were 86% and 0%, respectively.

As to `CC(=NNc1nc2ccccc2s1)c1ccccn1.Cl`, the Inhibition is on record as 88% in assay [1] and 47% in assay [2].

Turning to `Cc1nc(C)c(-c2ccc(Oc3ccc(OC(F)(F)F)cc3)cc2)c(OC(=O)c2ccc(CN(C)C)cc2)c1Cl`, the Inhibition in assay [1] and in assay [2] was 98% in each case.

On to `CC(C)n1c(C(C)(C)C)cc2c3c(N)nc(N)nc3ccc21`, for which the Inhibition in assay [1] is listed as 100%; in assay [2] it was 99%.

These data come from ChEMBL document CHEMBL1157539, “Thousands of chemical starting points for antimalarial lead identification” (Nature, 2010).
